Screening results: PubChem, National Center for Advancing Translational Sciences (NCATS)
Most compounds without a hit are left out; they make up all but 2.7% or so of the library.
Nrf2 ARE act – Nrf2 pathway activation. AREc32 ARE-luciferase reporter (MCF7-derived line), luminescence, 24 h. Potency, µM (top dose mostly 46.1 µM), without a hit: at the top dose activation, most hits filed as activators. actives 0.31% (n = 410,000). AID 624171; further: potency means the concentration at half of the fitted maximal effect; % of control where 0% means no effect; nearly all actives have a fitted effect of over 65% in size
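Steps: seed AREc32_Fluc cells (1000/well, 5% FBS OPTI-MEM); incubate overnight at 37 deg C; add 23 nL compound; incubate 24 hr; add Steady-Glo; hold 30 min RT; read luminescence.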
A549 tox – A549 cytotoxicity, counter-screen for Nrf2 inhibitors | A549 ARE-Fluc cells, CellTiter-Fluor viability, 18-24 h | Potency, µM (doses to about 46 µM), for the others: at the top dose activity change, negative = cytotoxicity, actives largely listed as inhibitors | actives 0.16% (n = 390,000) | AID 504648; further: potency means the concentration at half of the fitted maximal effect; on the % scale 0 is the no-effect control and ±100 the full control effect
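A549 ARE-Fluc cells in 5% FBS OPTI-MEM, 5000 cells/well, rested 2 h then exposed to compounds in concentration-response for 18-24 h at 37 °C. Viability by CellTiter-Fluor fluorescence (Ex 405/Em 525) after 30 min; luciferase luminescence (BugLite, 15 min, RT) read afterwards.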
12-LOX inh – blocks human arachidonate 12S-lipoxygenase; P18054; Potency, µM (highest dose often 108 µM), for inactives: at the highest dose activity change, negative = inhibition, hits mostly inhibitors; AID 1671190; purified 12hLO, xylenol orange hydroperoxide absorbance; actives 1.1% (n = 580,000); further: potency means the concentration at half of the fitted maximal effect; on the % scale 0 is the no-effect control and ±100 the full control effect
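Purified human 12hLO (150 nM final) in 25 mM Hepes, 0.01% Triton X-100, pH 7.0 was preincubated 15 min at room temperature with compound. Then 40 uM arachidonic acid was added, 30 min. Hydroperoxide was read by Fe-XO absorbance ratio 573/405 nm.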
Nrf2 inh – blocks Nrf2 signaling; A549 ARE-Fluc reporter, luciferase luminescence, 18-24 h; Potency, µM (series often up to 46 µM), for the others: at the highest dose activity change, negative = inhibition, actives largely listed as inhibitors; actives 2.1% (n = 360,000); further: potency means the concentration at half of the fitted maximal effect; on the % scale 0 is the no-effect control and ±100 the full control effect; nearly all actives have a fitted effect of over 60% in size
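Concentration-response testing used A549 ARE_Fluc cells at 5000 cells/well. Following an 18-24 h compound incubation, viability was read by fluorescence (Ex 405/Em 525) and luciferase output by luminescence.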
LDHA inh – inhibitors of human lactate dehydrogenase A; activity change, % (values are at about 110 or 230 µM); AID 1347041; P00338; purified LDHA, NADH/diaphorase-resazurin fluorescence; stronger effect = lower value; actives 0.15% (n = 480,000); in the data active means activity change below about -30%; inconclusive means mostly about -25% to -30%;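 further: plate controls were DMSO wells for no effect and wells without enzyme for full effect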
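Human LDH5 at 2 nM final in Tris HCl pH 7.4 with 0.06 mM NADH and 0.2 mM pyruvate, reacted 5 minutes at room temperature. Remaining NADH coupled via diaphorase/resazurin; resorufin fluorescence read at 0 and 20 minutes, normalized to enzyme-free and DMSO wells.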
ERG-DNA inh – ERG Ets/DNA interaction inhibition; P11308; fluorescence polarization, His-ERG Ets domain / labelled DNA; Potency, µM (highest dose often 76.9 µM), for inactives: at the top dose FP activity, negative = inhibition, actives largely listed as inhibitors; actives 0.028% (n = 370,000); AID 624246; active means well fitted inhibition curve with a large enough effect in the polarisation, with a control signal flat; inconclusive means small, poorly fitted or top-dose-only effect, or effect the other way, or a change in a side signal; inactive means no such curve, though single readings can be large or run the other way; the % refers to the polarisation;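 further: polarization taken with two DNA probes labelled with fluorescein and Texas red; potency means the concentration at half of the fitted maximal effect; % of control where 0% means no effect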
Target sequence (P11308 whole entry, looked up, the tested form may be a part): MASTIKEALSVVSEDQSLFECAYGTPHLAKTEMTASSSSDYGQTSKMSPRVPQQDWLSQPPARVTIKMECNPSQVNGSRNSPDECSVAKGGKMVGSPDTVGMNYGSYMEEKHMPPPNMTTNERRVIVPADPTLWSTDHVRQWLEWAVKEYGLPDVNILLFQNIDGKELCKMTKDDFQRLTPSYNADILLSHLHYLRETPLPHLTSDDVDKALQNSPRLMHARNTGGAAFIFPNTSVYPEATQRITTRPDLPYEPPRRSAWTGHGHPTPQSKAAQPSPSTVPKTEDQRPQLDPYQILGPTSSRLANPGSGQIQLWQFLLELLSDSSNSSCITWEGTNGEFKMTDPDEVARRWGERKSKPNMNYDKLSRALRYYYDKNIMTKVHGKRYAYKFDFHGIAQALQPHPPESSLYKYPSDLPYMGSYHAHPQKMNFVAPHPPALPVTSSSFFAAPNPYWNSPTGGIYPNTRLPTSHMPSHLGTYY
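His-tagged ERG Ets domain (1 uM in the protein solution; 300mM KCl, 50mM Tris-HCl, 1mM EDTA, 1mM DTT, pH 7.5) received compound, then a probe mix of 5 nM fluorescein-DNA and 100nM Texas-615-DNA. Fluorescence polarization was read for both dyes.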
* hit, by the source's call; u = inconclusive; x = no result given; ! = not confirmed by another sample; [ ] = dose if it differs, or a comment. Unless noted, the call rests on the fitted dose curve; in most records, active means well fitted curve in the direction sought with a large enough effect; inconclusive means small, poorly fitted or top-dose-only effect, or another doubt; inactive means no such curve, though single readings can be large; an effect the other way counts as inactive or inconclusive.

SMILES	Nrf2 ARE act	A549 tox	12-LOX inh	Nrf2 inh	LDHA inh	ERG-DNA inh
COCCCn1c(C)nc2c(c1=O)c1nc3ccccc3nc1n2CCc1ccccc1	-1%	-11%	x	8.2µM*	-9	-6%
COc1ccc2c(c1)cc(C(=O)Nc1cccc(C)c1C)n2C	x	x	-26%	x	11	x
CCOCCCNC(=O)/C(C#N)=C/c1ccc([N+](=O)[O-])o1	u	u	-23%	26µM*	36	37%
COC(=O)c1ccc(C2NC(=S)NC3=C2CCc2ccccc23)cc1 (configuration not stated)	x	x	u	x	-12	x
COc1ccc(Cl)cc1C(=O)O/N=C(\N)c1ccncc1	4µM*	-1%	36%	u	1	-3%
COc1ccccc1CC(=O)Nc1ccc2nc(Nc3cccc(C(F)(F)F)c3)cc(C)c2c1	3%	-12%	-1%	u	-6	5%
CCCc1cc(C(=O)Nc2c(C)nn(Cc3ccc(Cl)c(Cl)c3)c2C)no1	4%	-15%	u	16µM*	-4	0%
Cc1ccc(NC(=O)c2ccccc2NS(=O)(=O)c2ccc(F)cc2)cc1S(=O)(=O)N1CCCCC1	2%	u	-5%	23µM*	-2	2%
COc1ccc(NC(=O)CN2CCN(Cc3ccc4c(c3)OCO4)CC2)cc1OC	0%	9%	u	-26%	-37*	1%
O=S(=O)(NCCc1ncc2ccccn12)c1ccc(Cl)cc1	x	x	u	x	3	x
CSc1ccccc1C(=O)N1CCN(c2cccc(Cl)c2)CC1	2%	u	-2%	16µM*	7	3%
O=c1c2ccccc2nc(SCc2nnc(-c3ccccc3Br)o2)n1-c1ccccc1	-1%	-23%	1%	10µM*	-7	x
Cc1ccc(NC(=O)c2c(NC(=O)C(F)(F)F)sc3c2CCCCC3)cc1	-1%	u	u	2.6µM*	-12	-5%
CC/C=C1/N=C2C(=O)N(C)C(=O)N=C2N(C)N1	x	-6%	x	u	10	x
COc1ccc2[nH]c3c(c2c1)CCN1C(=O)C(CC(=O)NCc2ccco2)C[C@H](C(=O)N2CCCCC2)[C@@]31CCc1ccccc1 (some centres not stated)	-1%	-26%	-16%	23µM*	-6	-6%
NC(=O)C(=O)Nc1ccccc1C(=O)NCc1cccnc1	x	x	9%	x	-2	x
CCc1ccc(NC(=O)c2sc3nc(C)c(Cl)c(C)c3c2NC(=O)c2ccccc2OC)cc1	-1%	8%	-14%	4%	-6	-5%
Cc1nc(N2CCN(Cc3ccc4c(c3)OCO4)CC2)nc2c1C(=O)CC(c1ccco1)C2 (configuration not stated)	3%	-12%	-11%	12µM*	-3	-8%
Cc1ccc(NC(=O)c2cc(=O)c3ccccc3o2)cc1S(=O)(=O)N1CCCCC1	0%	-20%	118%	16µM*	0	18%
CN(C)/C=C/c1oc2ccc(O)cc2c1[N+](=O)[O-]	7%	16µM*	-11%	u	6	9%
CCc1cc2c3c([nH]c2cc1S(=O)(=O)N1CCC2(CC1)OCCO2)CCCC3=O	0%	-1%	6%	u	1	2%
Cc1ccc(Nc2nc(C(N)=O)c(NC(=O)c3ccccc3Br)s2)cc1	u	1%	14µM*	x	10	-4%
Cc1ccccc1-c1nc2ccccc2c(=O)n1/N=C/c1ccc([N+](=O)[O-])cc1	1%	4%	23%	4%	-2	21%
CC(C)n1ncc2cc(C(=O)Nc3ccc(OCC(F)(F)F)cc3)cnc21	x	x	6%	x	-24	x
O=C(NC(=S)NCc1ccccc1Cl)c1cccs1	16%	4%	16µM*	u	-5	0%
SMILES	Nrf2 ARE act	A549 tox	12-LOX inh	Nrf2 inh	LDHA inh	ERG-DNA inh
Cc1cc(NC(=O)CC2CCCC2)n(-c2nc3ccccc3[nH]2)n1	0%	u	24%	26µM*	-1	2%
O=C(O)/C(=C/c1ccc(Cl)c([N+](=O)[O-])c1)c1ccc(S(=O)(=O)N2CCCCC2)s1	1%	1%	25µM*	0%	15	-3%
CCCCCN1C(C(=O)c2ccccc2)=C(OC(=O)CC)c2ccccc2S1(=O)=O	-2%	u	-6%	5.8µM*	7	-4%
COc1cc(/C=C2\SC(=Nc3ccccc3)N(Cc3ccco3)C2=O)ccc1OC(C)C(=O)O (configuration not stated)	3%	u	-17%	-29%	-15	x
COc1ccc(CNC(=O)C[C@H]2C[C@H](C(=O)N3CCOCC3)[C@@]3(CCC4CCCC4)c4[nH]c5cc(-c6ccco6)ccc5c4CCN3C2=O)cc1OC	2%	-29%	40µM*	23µM*	-15	11%
Nc1nccnc1C(=O)NCCC12CC3CC(CC(C3)C1)C2	x	x	-1%	x	-6	x
COc1cccc(-c2nc(SCc3cc(=O)n4cc(C)sc4n3)n[nH]2)c1	x	x	u	x	-5	x
COC(=O)c1sccc1NC(=O)c1csc(C)c1	5µM*	u	-12%	x	5	6%
CCSC1=N/C(=C\c2cc(C(C)(C)C)c(O)c(C(C)(C)C)c2)C(=O)S1	x	x	60%	x	3	x
Cc1nc2ccccc2n1CCOc1ccc(F)cc1	3%	6%	-2%	21µM*	-2	-5%
O=C(c1cc(-c2ccccc2O)on1)N1CCc2ccccc2C1	5%	-5%	u	17%	-1	-1%
Cc1cccc(-c2n[nH]c(=S)n2Cc2ccccc2)c1	0%	-4%	u	-3%	-3	-8%
Cc1c(C(=O)O)c(O)cc2c1C(=O)c1c(O)c([C@@H]3O[C@H](CO)[C@@H](O)[C@H](O)[C@H]3O)c(O)c(O)c1C2=O	0%	21µM*	-8%	u	12	-15%
N#Cc1c(C(F)(F)F)cc(-c2ccc(F)cc2)[nH]c1=O	0%	-8%	-8%	u	-4	0%
Cc1nn(C)cc1CN(C)C(=O)c1nn2c(c1Br)NC(c1cccs1)CC2C(F)(F)F (configuration not stated)	0%	-16%	-6%	-27%	-2	-3%
CC(=O)N1c2ccc(S(=O)(=O)NCCc3cccc(C)c3)cc2CC1C (configuration not stated)	4%	-1%	u	13µM*	-7	9%
O=S(=O)(c1ccc(NC(=S)N2CCN(c3ccc(O)cc3)CC2)cc1)N1CCOCC1	1%	-18%	-16%	12µM*	3	1%
C/C(=N\NC(=O)COc1cccc(Cl)c1)c1ccc2c(c1)OCCO2	0%	1%	1%	-22%	-7	-1%
COC(=O)c1c(NC(NC(=O)C(C)(C)C)C(Cl)(Cl)Cl)sc2c1CCC2 (configuration not stated)	5%	-3%	u	u	2	2%
